Test results reported in PubChem BioAssay AID485313 (National Center for Advancing Translational Sciences (NCATS), 2010).
Screen size: about 320,000 compounds; about 7,600 (2.4%) were called active. Where a call stands in place of a potency, no number is given. Another 3% or so got no clear call; they are omitted. The sample holds actives, similar compounds and a random draw of the others, so the mix is not that of the screen. The call rests on the fitted dose curve; in most records, active means well fitted activation curve with a large enough effect; inconclusive means small, poorly fitted or top-dose-only effect; inactive means no such curve, though single readings can be large or run the other way.

Assay: qHTS Assay for NPC1 Promoter Activators; further: nearly all actives have a fitted effect of over 60% in size
Conditions: Huh7 NPC1 promoter luciferase reporter, 24 h; series mostly up to 9.22 µM
In short: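 Luminescence read-out of NPC1 promoter-driven luciferase in stably transfected Huh7 cells; compounds delivered in DMSO and left 24 h at 37C, 5% CO2, qHTS titration format.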
Potency means the concentration at half of the fitted maximal effect.

SMILES | Potency
Cc1ccc(NC(=O)O/N=C/c2cccc([N+](=O)[O-])c2)cc1 | inactive
CC(=O)Nc1ccc(NC(=O)C(NS(=O)(=O)c2ccc3c(c2)OCCO3)C(C)C)cc1 (centres undefined) | inactive
CSc1nnc2ccc(-c3ccc(C)cc3)nn12 | inactive
COc1ccc(C2Nc3ccccc3C(=O)N2c2ccc(Cl)cc2)cc1Cn1cc([N+](=O)[O-])cn1 (centres undefined) | 3980 nM (active)
C=CCNC(=O)c1ccc2c3n(nc2c1)-c1ccc(C)cc1CO3 | 501 nM (active)
N#Cc1c(NC(=O)CCCl)sc2c1CCCCC2 | inactive
Nc1[nH][nH]c(=O)c1N=Nc1ccc2c(c1)OCO2 | 2820 nM (active)
O=C(NCc1ccc2c(c1)OCO2)c1ccc(Cl)s1 | inactive
CCOC(=O)c1ccccc1NC(=O)COC(=O)C(Cc1c[nH]c2ccccc12)NC(C)=O (centres undefined) | inactive
CC(C(=O)N(C)CC(=O)Nc1ccccc1C(F)(F)F)N1C(=O)c2ccccc2C1=O (centres undefined) | inactive
O=C(CSCc1ccc(Cl)cc1)N1CCCCC1 | 6310 nM (active)
CCCCN(CC(=O)Nc1cccc(S(=O)(=O)N2CCCC2)c1)Cc1nc2ccccc2c(=O)[nH]1 | inactive
CC(C)(C)n1ncc2c(=O)n(Cc3c(Cl)cccc3Br)cnc21 | inactive
CC(=O)c1sc(N/N=C/c2ccc(C(C)C)cc2)nc1C | 1000 nM (active)
COC(=O)[C@@H]1CCCN1C(=O)c1cc(COc2cccc3cccnc23)on1 | inactive
CCc1noc(C)c1C(=O)Nc1nc2ccc(OC)cc2s1 | inactive
COc1ccc(C(=O)OCC(=O)c2cc(C)n(CC3CCCO3)c2C)cc1[N+](=O)[O-] (centres undefined) | inactive
O=C(CCS(=O)(=O)Cc1ccccc1)Nc1ccc2c(c1)OCCO2 | inactive
COc1cccc(C2=CC(=O)C[C@H](c3ccc(F)cc3)C2)c1OC | inactive
CCOCCn1[nH]c2ccccc2c1=O | inactive
COc1ccc(C(=O)OC(C)C(=O)NC2CCCC2)cc1S(=O)(=O)N1CCOCC1 (centres undefined) | inactive
COc1ccc(C)cc1NC(=O)c1cc(-c2ccccc2)nc2c1cnn2C(C)C | inactive
CC(=O)Nc1ccc(-c2csc(NC=C3C(=O)OC(C)(C)OC3=O)n2)cc1 | inactive
COC(=O)c1ccc(OC(=O)c2cnccn2)cc1 | inactive
O=C(c1cc2ccccc2o1)N1CCN(S(=O)(=O)c2ccc(Cl)s2)CC1 | inactive
CC(C)NC(=O)N1CCN(c2ccncc2S(=O)(=O)N2CCCCC2)CC1 | inactive

SMILES | Potency
Cc1ccc2c(CN3CCN(S(=O)(=O)c4ccccc4C(F)(F)F)CC3)cc(=O)oc2c1 | inactive
CCN(CC(=O)Nc1ccccc1C(=O)NC1CC1)Cc1cccs1 | inactive
CC(C)(CNC(=O)CNC(=O)C1CCCCC1)N1CCOCC1 | inactive
COc1ccc(S(=O)(=O)N2CCN(C(C)C(=O)Nc3ccc(C(C)C)cc3)CC2)cc1 (centres undefined) | inactive
CC1CCCC(C)N1C(=O)COC(=O)COc1ccccc1C#N (centres undefined) | inactive
CC(C)N(C(=O)CN1CCN(S(=O)(=O)c2ccc(Br)s2)CC1)C(C)C | inactive
COc1ccc(-c2[nH]nc(-c3ccccc3)c2-c2nc3ccccc3[nH]2)cc1 | inactive
CCOc1ccc(-c2nnc(-c3ccco3)o2)cc1 | 631 nM (active)
O=C(c1ccc(Cl)c(S(=O)(=O)N2CCCCCC2)c1)N1CCN(c2ccc(O)cc2)CC1 | inactive
O=C(COc1cccc(-n2cnnn2)c1)NCCC1=CCCCC1 | inactive
CCCCn1c(N)c(N(CCC(C)C)C(=O)COC(=O)c2ccc(CC)cc2)c(=O)[nH]c1=O | inactive
Cc1cc(N=Nc2ccc3ccccc3c2)ccc1O | 2240 nM (active)
Cc1cnc(NC(=O)C2CCCC2)s1 | inactive
COc1ccc(C2COC(=O)C2=N)c(NC(=O)c2ccccc2)c1 (centres undefined) | inactive
CCNc1nc(NCC)nc(N/N=C/c2ccc(O)c(OC)c2)n1 | inactive
Cc1cc(CN(C)C(=O)c2cc(COc3ccc(C)c(C)c3)on2)n[nH]1 | 2510 nM (active)
COc1cc(OC)cc(C(=O)NNC(=O)CCOc2ccccc2OC)c1 | inactive
O=C(Cn1cnc2c(cnn2-c2ccccc2)c1=O)NCc1ccccc1 | inactive
Cc1ccn2cc(C(=O)NC3CCN(Cc4ccccc4)CC3)nc2c1 | inactive
COc1ccc(C[C@H](C(=O)O)N2C(=O)c3ccc(C(=O)O)cc3C2=O)cc1 | inactive
O=C(CCNC(=O)c1ccc(Br)cc1)NCC(c1ccco1)N1CCCCC1 (centres undefined) | inactive
Cc1ccc(CN2CC(C(=O)N3CCN(S(=O)(=O)c4ccccc4)CC3)CC2=O)cc1 (centres undefined) | inactive
O=C(Nc1ccccc1N1CCCCC1)c1ccc2nccnc2c1 | inactive
COc1ccc(NS(=O)(=O)c2ccc3oc(SCC(N)=O)nc3c2)cc1 | inactive
COc1ccc(S(=O)(=O)Nc2ccc3cn[nH]c3c2)cc1[N+](=O)[O-] | inactive
O=C(c1cnn(-c2ccc(Cl)cc2)c1)c1ccccc1O | 3550 nM (active)

SMILES | Potency
COc1cccc(/C=C/C(=O)Nc2ccc3c(c2)OCCO3)c1 | 2510 nM (active)
Cc1nn(Cc2ccccc2)c(C)c1C(=O)NCCCN1CCCC1=O | inactive
Cc1nonc1NC(=O)CSc1nc2ccccc2cc1C#N | inactive
Clc1ccc(-c2csc(-c3ccncc3)n2)cc1 | inactive
CN(C)c1nc(-c2cccnc2)nc(-c2ccc(Cl)cc2)c1C#N | inactive
CC(C)(C)C(=O)CSc1ccc(S(=O)(=O)N2CCCC2)cn1 | inactive
O=C(NCc1cccs1)c1ccc2c(c1)ncn2C1CCCC1 | 3550 nM (active)
C=CCSc1nnc(NC(=O)c2ccc(NC(C)=O)cc2)s1 | inactive
CCNC(=O)N1CCN(S(=O)(=O)c2ccc3c(c2)OCCCO3)CC1 | inactive
Cc1ccc(SCCC(=O)NCc2ccccn2)cc1 | inactive
CCC(C)N(C(=O)CSc1nnnn1-c1ccccc1OC)C1CCS(=O)(=O)C1 (centres undefined) | inactive
CC(NC(=O)Nc1ccc2c(c1)OCO2)c1ccncc1 (centres undefined) | inactive
CCOCCc1nn2c(=O)cc(CSCC(=O)Nc3cccc(C)c3C)nc2s1 | inactive
CC(C)n1c(COc2ccccc2)nc2ccccc21 | inactive
Cc1cc(C)cc(NC(=O)C(OC(=O)c2ccc(O)cc2)c2ccccc2)c1 (centres undefined) | inactive
O=C(Nc1cc(C(F)(F)F)ccc1Cl)c1cc(C2CC2)on1 | inactive
Cc1ccc(OC(=O)c2c(C)nn(-c3ccccc3)c2C)cc1 | 2820 nM (active)
CCOC(=O)c1ccc(NC2Nc3cc(C)nn3S2)cc1 (centres undefined) | inactive
CC1(C)O[C@@H]2[C@H](O1)[C@@H](CO)O[C@H]2n1c(N2CCCCC2)nc2c(N)ncnc21 | inactive
Cc1[nH][nH]c(=O)c1N=Nc1ccccc1 | inactive
CC(NC(=O)Nc1cccc([N+](=O)[O-])c1)c1ccc2c(c1)OCO2 (centres undefined) | inactive
CC(C)c1ccc(NC(=S)NC2CC3C=CC2C3)cc1 (centres undefined) | 3980 nM (active)
CC(=O)Nc1cccc(-c2cnc3ccccc3n2)c1 | 2820 nM (active)
NC(=O)COC(=O)c1sc2cc(F)ccc2c1Cl | inactive
Cc1cc(C#N)c(SCC(N)=O)nc1-c1ccc(F)cc1 | inactive
COc1cc(/C=N/N2CCN(c3ccccc3)CC2)ccc1OC(C)=O | inactive

SMILES | Potency
CN(C)S(=O)(=O)c1cccc(NC(=O)COc2ccc3ccccc3c2)c1 | inactive
CCCCN(C(=O)C(CCSC)N1C(=O)c2ccccc2C1=O)c1c(N)n(CCC)c(=O)[nH]c1=O (centres undefined) | inactive
O=C(N/N=C/c1ccc([N+](=O)[O-])cc1)c1c[nH]c2ccccc12 | inactive
CCC(=O)Nc1ccc2nn(-c3ccc(F)cc3)nc2c1 | 355 nM (active)
CC(NC(=O)CN(C)S(=O)(=O)c1ccc(F)cc1)C1CC2CCC1C2 (centres undefined) | inactive
Cc1cccc(-n2cnc(C(=O)Nc3cccnc3)c2)n1 | 2820 nM (active)
COc1ccc2c(c1OC)C(=O)N(c1ccc(O)cc1)C2 | 2820 nM (active)
O=C(COC(=O)c1ncc(Cl)c(Cl)c1Cl)NCc1ccccc1 | inactive
CCN(CC(=O)Nc1c(F)cccc1F)C(=O)c1ccc(-c2ccc(C(C)=O)cc2)o1 | inactive
Clc1ccc(-c2ncc3ccccn23)c(Cl)c1 | inactive
COc1ccc(OCC(=O)Nc2nnc(-c3ccco3)s2)cc1 | inactive
Cc1ccc(OCC(=O)Nc2ccc(-c3nnc(-c4ccco4)o3)cc2)cc1 | 2820 nM (active)
CC(=O)Cn1cnc2c(cnn2-c2ccccc2)c1=O | inactive
O=C(NCc1cccnc1)C(=O)Nc1nc(-c2ccccc2)cs1 | inactive
Cc1ccc(Nc2ncnc3c2cnn3C)c(C)c1 | inactive
O=C(CSc1nc2ncccc2[nH]1)Nc1ccc2c(c1)OCCO2 | inactive
COc1ccc(OC)c(/C=C/C(=O)OCC(=O)Nc2ccc3c(c2)OCCO3)c1 | inactive
COc1cc([N+](=O)[O-])ccc1NC(=O)COC(=O)CCOc1ccc(C)cc1 | inactive
O=C(Nc1ccncc1)c1ccc([N+](=O)[O-])cc1Cl | inactive
O=C(NCc1cccnc1)c1cccc(-c2cc3ccccc3oc2=O)c1 | inactive
COc1ccc(C2Nc3ccccc3C(=O)N2c2ccc(F)cc2)cc1Cn1nnc2ccccc21 (centres undefined) | inactive
COc1ccc(-n2ncc3c(N4CCCc5ccccc54)ncnc32)cc1 | 501 nM (active)
CCOC(=O)N1CCN(C(=O)COc2ccc3oc4c(c3c2)CCCC4)CC1 | inactive
CN(Cc1nc2ccccc2s1)C(=O)c1ccc(F)cc1 | inactive
Cc1ccc(N/C=C/C(=O)c2ccccc2)cc1C | 2000 nM (active)
O=C(Nc1ccc(Br)cn1)c1ccc([N+](=O)[O-])cc1Cl | 2000 nM (active)
